From PubChem BioAssay
The list is not random: actives were taken first. Their share in the collection is about 7.2%.
FMDV inh: blocks foot and mouth disease virus. Potency, µM (doses to about 57.9 µM), hits mostly inhibitors. AID 1159524. 410,000 compounds, 1.2% hits. FMDV antiviral cell-based qHTS; calls by dose curve; tested in HEK293T cells; also: read-out not given here; nearly all actives have a fitted effect of over 45% in size
RE007 growth inh: less growth of the S. pombe RE007 Vpr strain. S. pombe RE007 Vpr strain, BacTiter-Glo ATP luminescence, 24 h. Potency, µM (highest dose often 92.2 µM), usual class: inhibitors. 360,000 compounds, 0.21% hits. AID 651644; active = well fitted falling curve with a large enough effect; inconclusive = small, poorly fitted or top-dose-only effect; inactive = no such curve, though single readings can be large or run the other way; also: nearly all actives have a fitted effect of over 50% in size
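Fission yeast strain RE007, carrying one chromosomally integrated HIV-1 vpr copy, was seeded at OD 0.01 in PMG+AL medium with 23 nL pinned compound. After 24 h at 30 °C and 99% humidity, viability was read by BacTiter-Glo luminescence.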
Sm TGR inh: blocks Schistosoma mansoni thioredoxin glutathione reductase. 360,000 compounds, 3% hits. Q962Y6. AID 485364. Potency, µM (top dose mostly 114 µM), usual class: inhibitors. purified TGR, DTNB reduction, TNB absorbance 405 nm; also: nearly all actives have a fitted effect of over 60% in size
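First, TGR (20 nM dispensed) and NADPH were mixed with compound. Second, a 15 min room-temperature incubation followed. Third, further NADPH and then DTNB were added to start the reaction. Finally, TNB absorbance was monitored kinetically.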
HCV inhibitor: blocks hepatitis C virus; Huh7.5.1 HCVcc-Cre infection, luciferase reporter, 44 h; 340,000 compounds, 3.4% hits; Potency, µM (titrated, usually from 41.8 µM), actives largely listed as inhibitors; AID 651820
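Compounds are dispensed onto cells plated 4 h earlier at 1,000 per well, with HCVcc-Cre virus (about 0.5 moi) added next. Following 44 h of culture, luminescent signal is measured for 15 sec after 15 min with substrate at room temperature.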
Marburg entry inh: blocks Marburg virus binding to or entry into cells. Marburg virus pseudotyped entry inhibition, cell reporter. Potency, µM (titrated, usually from 37.8 µM), actives largely listed as inhibitors. 300,000 compounds, 1.8% hits; calls by dose curve; tested in HEK293 cells
Lassa entry inh: Lassa virus entry inhibition. Lassa virus pseudotype entry inhibition, cell reporter. 300,000 compounds, 1.2% hits. Potency, µM (titrated, usually from 37.9 µM), usual class: inhibitors; calls by dose curve; tested in HEK293 cells; also: nearly all actives have a fitted effect of over 50% in size
Large screens that a line does not name were inactive. Unless noted, calls follow the shape of the dose curve; as a rule, active = well fitted curve in the direction sought with a large enough effect; inconclusive = small, poorly fitted or top-dose-only effect, or another doubt; inactive = no such curve, though single readings can be large; an effect the other way counts as inactive or inconclusive.

C=C(C)CCCN1C=C(C(C)=O)C(c2ccccc2)NC1=O (configuration not stated)	none (no result: FMDV inh, RE007 growth inh, Sm TGR inh, HCV inhibitor, Lassa entry inh)
Cc1ccccc1-n1nc2c(c1NC(=O)c1ccco1)CS(=O)(=O)C2	Sm TGR inh 45µM, Marburg entry inh inconclusive
CCOc1ccc(C(=O)NCC(c2ccc3c(c2)OCO3)N2CCN(c3ccc(F)cc3)CC2)cc1 (configuration not stated)	Lassa entry inh inconclusive (no result: RE007 growth inh, HCV inhibitor, Marburg entry inh)
Oc1ccccc1C=NNC(=S)Nc1ccc(F)cc1	HCV inhibitor inconclusive, Marburg entry inh inconclusive, Lassa entry inh inconclusive (no result: Sm TGR inh)
CC(C)NC(=O)c1cc(-c2ccco2)nn1-c1ccc(Cl)cc1	Sm TGR inh 2.8µM, HCV inhibitor inconclusive
COC(=O)C12CC3=CCC4C(=O)N(c5ccccc5)C(=O)C4C3Cc3ccccc3[C@H]1CNC2=O (some centres not stated)	none (no result: FMDV inh, RE007 growth inh, Sm TGR inh, HCV inhibitor, Lassa entry inh)
Cn1c2ccccc2c2cnn(CC(=O)N3CCN(c4cccc(C(F)(F)F)c4)CC3)c(=O)c21	none (no result: RE007 growth inh, HCV inhibitor)
N#C/C(=C\c1ccc(O)cc1)C(=O)O	HCV inhibitor 1.1µM (no result: Sm TGR inh, Marburg entry inh, Lassa entry inh)
CCOC(=O)c1cnc2ccc(OC)cc2c1NCCc1ccccc1	FMDV inh inconclusive (no result: RE007 growth inh, HCV inhibitor, Marburg entry inh)
Cc1ccc(Nc2nnc(SCC(=O)Nc3cccc(S(=O)(=O)NC4=NCCCCC4)c3)s2)c(C)c1	FMDV inh 32µM, Marburg entry inh inconclusive, Lassa entry inh inconclusive
COc1ccc(Cl)cc1NC(=O)CN(C)C(=O)c1cc2c(F)cccc2s1	HCV inhibitor 4µM (no result: Marburg entry inh, Lassa entry inh)
Cc1ccc2c(c1)-c1c(cnn1CC(=O)N1CCN(c3cc(Cl)ccc3C)CC1)CO2	none (no result: RE007 growth inh, HCV inhibitor, Lassa entry inh)
CCn1c2ccccc2c2cc(NC(=O)c3coc(=O)c(Br)c3)ccc21	none (no result: FMDV inh, RE007 growth inh, HCV inhibitor, Marburg entry inh, Lassa entry inh)
Cc1ccc(NC(=O)CN2C(=O)N/C(=C/c3ccc(C)o3)C2=O)cc1	Sm TGR inh 35µM
Cc1ccc(S(=O)(=O)N2c3ccccc3OCC2c2ccccc2)cc1 (configuration not stated)	FMDV inh inconclusive, HCV inhibitor 35µM, Marburg entry inh inconclusive
CC(C)(C)C(=O)Nc1ccc(S(=O)(=O)NC2=NCCCCC2)cc1	none (no result: Marburg entry inh, Lassa entry inh)
COCC1CCCN(c2nc(CN3CCN(C(=O)c4ccco4)CC3)nc3ccccc23)C1 (configuration not stated)	none (no result: RE007 growth inh, Sm TGR inh, HCV inhibitor, Marburg entry inh, Lassa entry inh)
Nc1cc2c(cc1Cl)-c1ccc([N+](=O)[O-])cc1C2=NO	HCV inhibitor 5.6µM, Marburg entry inh inconclusive (no result: Sm TGR inh)
O=C(N/N=C/c1cc2c(cc1Br)OCO2)c1c[nH]c2ccccc12	HCV inhibitor 22µM (no result: Marburg entry inh, Lassa entry inh)
CCCCN1C[C@H](CO)Oc2cccc(F)c2S1(=O)=O	HCV inhibitor 0.56µM, Lassa entry inh inconclusive (no result: Sm TGR inh, Marburg entry inh)
CC(Sc1nc2c([nH]c3ccccc32)c(=O)n1-c1ccccc1)c1ccccc1 (configuration not stated)	Lassa entry inh inconclusive (no result: RE007 growth inh, HCV inhibitor, Marburg entry inh)
CCOc1ccc(Br)cc1C(=O)N/N=C/c1c[nH]c2ccccc12	HCV inhibitor 13µM (no result: Marburg entry inh, Lassa entry inh)
COc1ccc(CCN2C(=O)N(c3cccc(C)c3)C(=O)C2CC(=O)Nc2ccccc2)cc1OC (configuration not stated)	none (no result: RE007 growth inh, HCV inhibitor)
Cn1c(-c2ccccc2)cnc1NCc1ccc(F)cc1	none (no result: Marburg entry inh, Lassa entry inh)
FC(F)(F)c1cccc(-c2nnn3c2nc(NC2CCCCC2)c2ccccc23)c1	FMDV inh inconclusive (no result: RE007 growth inh, HCV inhibitor)
CCOC(=O)c1cc(-c2ccc(C)cc2)n(CCC(=O)N2CCN(c3ccccn3)CC2)c1C	FMDV inh inconclusive, HCV inhibitor inconclusive, Marburg entry inh 21µM, Lassa entry inh 16µM
CCC(=O)Nc1ccc(S(=O)(=O)c2ccc(NC(=O)CC)cc2)cc1	none
CCOC(=O)c1cnc2c(OC)cccc2c1N1CC(C)CC(C)C1 (configuration not stated)	FMDV inh inconclusive, HCV inhibitor 13µM (no result: Marburg entry inh, Lassa entry inh)
CCOC(=O)c1cc(-c2ccco2)nn1-c1ccc(C)cc1	Sm TGR inh 14µM
CCCSc1nc2c(cnn2-c2ccccc2)c(=O)n1N	Marburg entry inh inconclusive, Lassa entry inh 8.9µM
COc1cccc(C(=O)c2ncc(C(F)(F)F)cc2Cl)c1	Sm TGR inh 50µM
CCn1c2ccccc2c2cc(/C(C)=N/O)ccc21	RE007 growth inh inconclusive, HCV inhibitor 10µM, Marburg entry inh inconclusive
Cn1c(-c2ccc(F)cc2)cnc1NCc1ccccc1	Marburg entry inh 23µM
CCN(c1ccc(OC)cc1)S(=O)(=O)c1c(C(=O)N2CCCCCC2)c(C)n(C)c1C	none (no result: RE007 growth inh, HCV inhibitor, Marburg entry inh)
CCCN(CCC)CCCNC(=S)Nc1ccc2nc(N3CCN(CC)CC3)cc(C)c2c1	HCV inhibitor inconclusive (no result: Marburg entry inh, Lassa entry inh)
CC(SCc1ccccc1)C(=O)N/N=C/c1cc2c(cc1Br)OCO2 (configuration not stated)	Marburg entry inh inconclusive, Lassa entry inh 23µM
O=C(Nc1cccc(S(=O)(=O)NC2=NCCC2)c1)c1ccc(F)cc1	none (no result: Sm TGR inh, Marburg entry inh, Lassa entry inh)
COc1ccc(C2C3=C(CC(C)(C)CC3=O)Oc3ncn(CC(C)C)c(=N)c32)cc1 (configuration not stated)	none
CC(=O)NCCNc1nc2c(-c3ccc(C)cc3)nnn2c2ccccc12	none (no result: RE007 growth inh, HCV inhibitor)
CCCOc1ccc(CNC(=O)CCCN2C(=O)CSc3c2c(C)nn3-c2ccccc2)cc1	FMDV inh inconclusive, Lassa entry inh inconclusive (no result: RE007 growth inh, HCV inhibitor, Marburg entry inh)
COc1cccc(-c2nc(N3CCCCC3)c3ccccc3n2)c1O	HCV inhibitor inconclusive, Marburg entry inh inconclusive (no result: Sm TGR inh)
O=C(N/N=C/c1cc2c(cc1Br)OCO2)c1ccccn1	none
CCc1nn2c(=O)cc(COC(=O)c3cccc(NC(=O)COc4ccccc4)c3)nc2s1	Lassa entry inh inconclusive (no result: RE007 growth inh, HCV inhibitor, Marburg entry inh)
Cc1ccn2c(Nc3ccc4c(c3)OCCO4)c(-c3ccc(N(C)C)cc3)nc2c1	Marburg entry inh inconclusive (no result: RE007 growth inh, HCV inhibitor)
COc1ccc(C)cc1NC(=O)CSc1nc(=O)n(Cc2cccnc2)c2c1CCC2	none (no result: RE007 growth inh, HCV inhibitor, Marburg entry inh)
CCCCCCCCn1c(=O)c(C(=O)OC)c(N)c2ccccc21	FMDV inh inconclusive, HCV inhibitor 13µM, Marburg entry inh inconclusive, Lassa entry inh inconclusive
N#Cc1c(NC(=O)/C=C/c2ccco2)sc2c1CCCC2	Sm TGR inh 20µM, HCV inhibitor inconclusive, Lassa entry inh inconclusive
O=C(CSc1ccc2nnc(CCNC(=O)c3ccccc3)n2n1)NCc1ccco1	none
COc1ccccc1CNC(=O)c1cc2cccc3c2n1CCS3	Lassa entry inh inconclusive (no result: RE007 growth inh, HCV inhibitor, Marburg entry inh)
